Bioassay records from PubChem.
Hits are enriched below; roughly 3.1% of the tested compounds scored in any of these assays.
Vif-APOBEC3G blk: inhibitors of Vif-APOBEC3G interaction | Q9HC16 | HeLa A3G-eYFP + Vif (tagged APOBEC3G with the HIV-1 protein that degrades it), YFP fluorescence, overnight | Potency, µM (titrated, usually from 46.1 µM), inactives show at the highest dose activity, negative = active, hits mostly inhibitors | hit rate 0.076% among 410,000; further: potency means the concentration at half of the fitted maximal effect; on the % scale 0 is the no-effect control and ±100 the full control effect; nearly all actives have a fitted effect of over 60% in size
Target sequence (Q9HC16 whole entry, looked up): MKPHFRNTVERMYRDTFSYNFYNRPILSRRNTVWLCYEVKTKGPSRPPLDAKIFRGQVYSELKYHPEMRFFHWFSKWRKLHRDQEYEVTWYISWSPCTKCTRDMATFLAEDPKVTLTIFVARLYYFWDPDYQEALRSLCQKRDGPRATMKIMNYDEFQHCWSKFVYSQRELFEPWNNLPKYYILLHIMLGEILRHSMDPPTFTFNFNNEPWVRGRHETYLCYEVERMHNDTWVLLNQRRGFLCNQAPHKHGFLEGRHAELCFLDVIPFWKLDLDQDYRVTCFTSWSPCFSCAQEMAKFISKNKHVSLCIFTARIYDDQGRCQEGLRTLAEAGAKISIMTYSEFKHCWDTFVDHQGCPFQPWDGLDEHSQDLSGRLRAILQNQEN
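HeLa cells stably expressing Vif and C-terminally eYFP-tagged A3G, seeded overnight at 37 deg C, then exposed to compound by pintool overnight at 37 deg C. Rise in yellow fluorescence (Ex 488/Em 500-530, Acumen) marks blocked Vif-driven A3G degradation.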
PLK1 PBD block: PLK1 (human) polo-box domain binding inhibition. Plk1 PBD binding of FITC phosphopeptide, fluorescence polarization. Potency, µM, for the others: max response, negative = inhibition, actives largely listed as inhibitors. hit rate 2.8% among 360,000. AID 720504; further: potency means the concentration at half of the fitted maximal effect; series mostly up to about 57 µM; on the % scale 0 is the no-effect control and ±100 the full control effect; nearly all actives have a fitted effect of over 65% in size
Vif-APOBEC3F blk: blocks the Vif interaction with APOBEC3F | AID 602313 | Potency, µM (titrated, usually from 46.1 µM), without a hit: top-dose activity, negative = active | HeLa A3F-eYFP + Vif (tagged APOBEC3F with the HIV-1 protein that degrades it), YFP fluorescence increase | hit rate 0.2% among 390,000; further: potency means the concentration at half of the fitted maximal effect; % of control where 0% means no effect; nearly all actives have a fitted effect of over 65% in size
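HeLa cells stably expressing A3F-eYFP plus Vif, plated and incubated overnight at 37 deg C, then exposed to compounds overnight at 37 deg C. Blocked degradation read as raised yellow fluorescence (Ex 488/Em 500-530).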
VDR inhibitor: inhibitors of human vitamin D receptor. P11473. VDR-SRC2-3 peptide fluorescence polarization, 2 h. Potency, µM, inactives show max response, negative = inhibition, actives largely listed as inhibitors. hit rate 0.93% among 400,000; further: potency means the concentration at half of the fitted maximal effect; on the % scale 0 is the no-effect control and ±100 the full control effect
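The screen uses fluorescence polarization to detect compounds that interfere with recruitment of the SRC2-3 coactivator peptide to VDR; plates are read after 2 h at room temperature.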
TSHR antagonist: human thyrotropin receptor antagonism; activity change, negative = inhibition, % at 11.5 µM; hit rate 0.2% among 330,000; AID 504810; P16473; TSHR-expressing cells, TSH-stimulated cAMP HTRF, 2 h; hits give low values;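 active means activity change below a set negative limit, meaning inhibition stronger than a set level, cut at about -70% in these data; inconclusive means activity change between two set negative limits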; further: on the % scale 0 is the no-effect control and ±100 the full control effect
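Competitive HTRF cAMP read-out (cryptate anti-cAMP antibody, cAMP-d2; 30 min, room temperature) in freshly harvested TSHR cells. Compounds added before TSH at EC80 (4nM final), followed by 2 hours' incubation at 37 deg C.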
Starred values were filed as active, the others as inactive; u = inconclusive; x = no result shown; ! = not active in a repeat. Unless noted, the call rests on the fitted dose curve; in most records, active means well fitted curve in the direction sought with a large enough effect; inconclusive means small, poorly fitted or top-dose-only effect, or another doubt; inactive means no such curve, though single readings can be large; an effect the other way counts as inactive or inconclusive.

SMILES	Vif-APOBEC3G blk	PLK1 PBD block	Vif-APOBEC3F blk	VDR inhibitor	TSHR antagonist
CCOc1ccc(S(=O)(=O)Nc2cc(SCC(=O)O)c(O)c3ccccc23)cc1	u	1.7µM*	u	18µM*	6
COc1ccc2c(c1)C(=O)[C@H](OC(=O)N[C@H](C)C1CCCCC1)[C@@H](c1ccc(OC)c(Br)c1)O2	x	x	x	0%	x
FC(F)(F)C(F)(F)C(F)(F)c1nc2ccccc2[nH]1	3%	x	x	x	x
Cc1ccc(NC(=O)CCC(=O)NNS(=O)(=O)c2ccccc2)cc1C	3%	27µM*	-6%	u	4
COc1ccc2c(c1)c1c(c(=O)n(-c3ccc(C)cc3)c(=O)n1CC(=O)NCc1ccc(C)cc1)n2C	-2%	x	-4%	14%	x
Nc1cccc2c1C(=O)N(C(=O)/C=C/c1cccc(F)c1)C2=O	u	u	6%	40µM*	9
CCOC(=O)CNC(=O)CSc1ncnc2c1nnn2-c1ccc(F)cc1	-2%	-4%	3%	2%	-11
CCOC(=O)c1cnc2ccc(OC(F)(F)F)cc2c1Nc1ccccc1C(=O)O	0%	x	1%	-12%	x
Clc1ccc2c(ccc[n+]2CCC2CCCCC2)c1	2%	x	x	x	x
CCCOc1ccc(OCCSc2ncccn2)cc1	1%	4%	-4%	-5%	-6
C/C=C/CSc1nc2c(c(=O)[nH]c(=O)n2C)n1Cc1ccc(C)cc1	3%	u	3%	u	9
Cc1c(Cc2ccccc2)sc(NC(=O)Cc2ccccc2)c1C(N)=O	1%	11µM*	4%	u	x
O=C(COC(=O)/C=C/c1ccc(Cl)cc1)NCCN1C(=O)CSC1=O	-1%	17µM*	-12%	-23%	-4
O=C1CCCCCN1Sc1ccccc1	-9%	1.1µM*	u	13µM*	-18
COc1cc(CCNC(C)=O)c(C(=O)/C=C/c2cccc(OC)c2OC)cc1OC	x	x	x	-6%	x
CCC(NC(=O)Nc1ncccc1C)(C(F)(F)F)C(F)(F)F	1%	1%	-1%	7%	1
CC(C)CC(NC(=O)CC12CC3CC(CC(C3)C1)C2)C(=O)NC1=NCCS1 (configuration not stated)	-1%	15µM*	-4%	71µM*	-6
CCC(=O)N1CCc2cc(Br)cc(S(=O)(=O)CCC(=O)N(CC)Cc3ccccc3)c21	-2%	x	-4%	9%	x
C=CCSc1n[nH]c(-c2ccc(OCCC)cc2)n1	3%	-5%	-16%	1%	-10
CCN(CC)C(=O)c1cc2c(=O)n3cccc(C)c3nc2s1	0%	5%	4%	-9%	-6
Cc1ccc(OCc2nc(-c3ccccc3)no2)cc1	-4%	12µM*	3%	u	-6
Cc1cccc(OCC(=O)Nc2nc3ccc([N+](=O)[O-])cc3s2)c1C	-9%	-1%	-5%	1%	-76*
CC(=O)c1nnn(-c2cccc([N+](=O)[O-])c2)c1C	-3%	-6%	-8%	9%	3
COC(=O)c1sc(NC(=O)c2cccc([N+](=O)[O-])c2)c(C(N)=O)c1C	0%	27µM*	6%	-26%	-5
CN(C)CCCN(C(=O)c1ccco1)c1nc(-c2ccc(Cl)cc2)cs1	2%	-9%	5%	6%	-121*
SMILES	Vif-APOBEC3G blk	PLK1 PBD block	Vif-APOBEC3F blk	VDR inhibitor	TSHR antagonist
COc1ccc(NCC(=O)N/N=C/c2cc([N+](=O)[O-])ccc2N2CCCC2)cc1	0%	13µM*	-7%	u	-7
CCCC1=C(C(=O)OCC)C(c2cc(Cl)cc(OC)c2OCC(=O)OCC)NC(=O)N1 (configuration not stated)	-3%	30µM*	1%	-8%	-1
CCC(C)NC(=O)CSc1c2c(nc3ccccc13)CCCC2 (configuration not stated)	-14%	17µM*	1%	-13%	9
N/C(=N\OC(=O)c1ccc2c(c1)OCO2)c1cccc(Br)c1	-5%	-6%	-6%	-9%	-3
Cc1nnc(NC(=O)c2nc(SCc3ccccc3F)ncc2Cl)s1	-1%	x	-2%	5%	x
Cc1ccccc1C(=O)Nc1cccc(C(=O)OCc2cc(=O)n3c4c(sc3n2)CCCC4)c1	4%	x	2%	3%	x
CN(C)c1ccc(/C=C/c2ccnc3ccccc23)cc1	11µM*	x	x	x	x
Cc1ccc(N(C(=O)COc2ccccc2C)S(=O)(=O)c2ccc(Cl)cc2)cc1	-2%	x	0%	-17%	x
CCCC1OC2CC3C4CCC5=CC(=O)C=CC5(C)C4C(O)CC3(C)C2(C(=O)O)O1 (configuration not stated)	-10%	0%	1%	4%	-13
Cc1ccc(-c2nc(S(=O)(=O)c3ccc(F)cc3)c(SCC(=O)NCC3CCCO3)o2)cc1 (configuration not stated)	-1%	19µM*	-2%	-20%	9
Cc1cccc(N2C(=O)/C(=C\c3ccc(OC(F)F)cc3)c3ccccc3C2=O)c1	-1%	2.4µM*	-19%	35µM*	10
Cc1ccc(OC(=O)CN2C(=O)c3ccccc3C2=O)cc1C	4%	-4%	-7%	12%	-9
COc1ccc(C)cc1-n1nnnc1SCC1CCCO1 (configuration not stated)	0%	24µM*	-25%	-23%	-11
CCc1cccc2c(C(=O)CCl)c[nH]c12	-8%	24µM*	-4%	9%	2
COc1ccc(C(=O)NCC(c2cccs2)S(=O)(=O)c2ccc(F)c(C)c2)cc1 (configuration not stated)	3%	x	-8%	11%	x
O=C(c1ccccc1F)N1CCN(Cc2ccc3c(c2)OCO3)CC1	0%	-5%	8%	5%	-24
